From PubChem BioAssay
The source made the active and inactive calls. Unless noted, how the calls were made is not given here.

Target: Dihydroorotate dehydrogenase (quinone), mitochondrial (Plasmodium falciparum (isolate 3D7)) (UniProt Q08210)
Assay: PfDHODH enzyme inhibitors, primary screen, biochemical, C-terminal His tag, absorbance 600 nm (AID 1175);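 further: recombinant parasite enzyme with a five histidine tag at its C terminus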
Conditions: DCIP absorbance 600 nm, higher = more signal, called active from +8 up or from −8 down
Further: test concentration not given here.

Sequence of Dihydroorotate dehydrogenase (quinone), mitochondrial (Plasmodium falciparum (isolate 3D7)) (Q08210 whole entry, looked up): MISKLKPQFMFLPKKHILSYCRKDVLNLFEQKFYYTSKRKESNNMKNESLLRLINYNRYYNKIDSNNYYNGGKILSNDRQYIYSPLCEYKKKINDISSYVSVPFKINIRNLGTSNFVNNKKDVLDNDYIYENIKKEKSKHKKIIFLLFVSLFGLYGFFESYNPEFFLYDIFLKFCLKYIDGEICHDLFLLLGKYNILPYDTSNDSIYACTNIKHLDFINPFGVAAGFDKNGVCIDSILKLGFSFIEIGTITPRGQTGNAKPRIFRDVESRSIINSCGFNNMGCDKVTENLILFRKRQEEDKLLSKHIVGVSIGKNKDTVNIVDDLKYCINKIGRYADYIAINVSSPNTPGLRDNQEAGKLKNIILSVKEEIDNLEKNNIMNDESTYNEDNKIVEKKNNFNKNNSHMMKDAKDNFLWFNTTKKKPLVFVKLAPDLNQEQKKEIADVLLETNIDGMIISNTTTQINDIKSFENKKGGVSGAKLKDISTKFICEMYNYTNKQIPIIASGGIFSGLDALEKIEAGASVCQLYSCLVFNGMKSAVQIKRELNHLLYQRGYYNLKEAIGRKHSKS

SMILES | composite z-score
C=C(CCCC)/C(=C/C[C@@H](OC(C)=O)c1cccc(OCCO)c1)c1cc(C(=O)OC)ccc1OC | -0.943 (inactive)
C=CCNC(=O)[C@H]1[C@@H]2C(=O)O[C@@H](c3ccccc3)[C@@H](c3ccccc3)N2[C@@H](c2ccc(OCCO)cc2)[C@]12C(=O)N(C(=O)OCCOC)c1ccc(C#CCC(C(=O)OC)C(=O)OC)cc12 | 0.0899 (inactive)
C=CCOC(=O)[C@@H]1[C@H]2C(=O)O[C@H](c3ccccc3)[C@H](c3ccccc3)N2[C@H](c2ccc(OCCOC(=O)[C@@H]3C[C@@H]4C(=O)N[C@@H](CC(C)C)C(=O)N4[C@@H]3c3ccc(O)cc3)cc2)[C@@]12C(=O)Nc1ccc(I)cc12 | -1.42 (inactive)
COC(=O)[C@@]1(Cc2ccc(F)cc2)[C@H]2c3cc(C(=O)N4CCCC4)n(C[C@H](O)CO)c3C[C@H]2CN1C(=O)c1ccccc1 | -0.323 (inactive)
COc1cc2c(cc1O)C(C)N(Cc1sc3ccccc3c1Cl)CC2 (configuration not stated) | -2.64 (inactive)
Cc1ccc(S(=O)(=O)N2[C@@H](c3ccccc3)C(C(=O)O)=CC[C@H]2c2ccc(F)cc2)cc1 | -0.667 (inactive)
C=C(C(=O)CC[C@@H](OC(=O)c1ccccc1-c1ccccc1C(=O)O)c1ccc(OCCO)cc1)C(C)C | -1.29 (inactive)
C=CC[C@H](OC(=O)Nc1ccc(SC)cc1)c1ccc(O)c(F)c1 | -1.32 (inactive)
O=C1c2ccccc2[C@@]2(Cc3ccccc3N(CC(F)(F)F)C2=O)[C@H](c2ccc(CO)cc2)N1Cc1ccccc1 | -17.8 (active)
C#CCN(C(=O)OC(C)(C)C)[C@H](CO)c1ccccc1 | -0.2 (inactive)
COC(=O)[C@@]1(Cc2ccc(F)cc2)[C@H]2c3cc(C(=O)N4CCCC4)n(CCc4c[nH]c5cc(F)ccc45)c3C[C@H]2CN1C(=O)c1ccccc1 | -0.362 (inactive)
CC[C@@H]1C=C(C(=O)O)[C@H](c2cccc(Cl)c2)N1S(=O)(=O)c1ccc(C)cc1 | -0.831 (inactive)
C=CCNC(=O)[C@@H]1[C@H]2C(=O)O[C@H](c3ccccc3)[C@H](c3ccccc3)N2[C@H](c2ccc(OCCO)cc2)[C@@]12C(=O)N(C(=O)OCCOC)c1ccccc12 | 0.659 (inactive)
COCCCNC(=O)[C@@]1(CCC(=O)OC(C)(C)C)N=C(c2ccc(OCCCO)cc2)O[C@H]1c1ccccc1 | -1.1 (inactive)
CC(C)C[C@@H]1NC(=O)[C@@H]2C[C@H](C(=O)NCCCCCCNC(=O)CS)[C@H](c3ccc(O)cc3)N2C1=O | -0.283 (inactive)
C=C(COC)/C(=C/C[C@@H](OC(=O)c1ccncc1)c1ccccc1OCCO)c1cnc2ccccc2c1 | -3.66 (inactive)
C=C(C(=O)CC[C@H](OC(=O)c1ccccc1-c1ccccc1C(=O)O)c1ccc(OCCO)cc1)C(C)C | -0.311 (inactive)
COC(=O)Cn1c(C(=O)N(C)C)cc2c1C[C@H]1CN(C(=O)c3ccccc3)[C@@](Cc3ccccc3)(C(=O)OC)[C@@H]21 | -0.777 (inactive)
COc1cc(Cc2cc3c(c(-c4ccccc4)n2)[Si](C(C)C)(C(C)C)OC3)cc(OC)c1OC | 0.021 (inactive)
[N-]=[N+]=NCc1ccccc1[C@H]1OC(c2ccc(OCCCO)cc2)=N[C@@]1(Cc1ccccc1N=[N+]=[N-])C(=O)O | -0.862 (inactive)
COC(=O)c1c2oc(c1C(=O)OC)C(=O)N[C@H](Cc1ccccc1)Cn1cc(nn1)C1(CCCCC1)NC(=O)N[C@H](CO)CC2 | -0.174 (inactive)
CC(C)N1CC=CC23O[C@@H]4/C=C\CCCOC(=O)C4[C@H]2C(=O)N(C(C)CO)[C@@H]3C1=O (some centres not stated) | -0.555 (inactive)
O=C1C2C=CC(C(O)C3CCCCC3)N(Nc3ccccc3F)C2C(=O)N1c1ccccc1 (configuration not stated) | -0.572 (inactive)
CC1CC/C=C\[C@H]2OC34C=CCN(C(C)C)C(=O)[C@H]3N(C(C)CO)C(=O)[C@@H]4C2C(=O)O1 (some centres not stated) | -0.0766 (inactive)
CC(C)(C)OC(=O)CC[C@@]1(C(N)=O)N=C(c2ccc(OCCCO)cc2)O[C@@H]1c1ccccc1CN=[N+]=[N-] | -1 (inactive)
O=C(NC1CC1)[C@@H]1c2ccccc2C(=O)N(C2CCCCC2)[C@H]1c1ccc(CO)cc1 | -0.245 (inactive)
COc1ccc(CCNC(=O)[C@@]2(c3ccc([N+](=O)[O-])cc3)CC(=O)N(C3CCCCC3)[C@@H]2c2ccc(CO)cc2I)cc1 | 1.45 (inactive)
C=C(COC)C(=O)CC[C@@H](OC(=O)c1ccccc1-c1ccccc1C(=O)O)c1ccccc1OCCO | -1.57 (inactive)

System: not listed separately
Assay: P. aeruginosa biofilm formation inhibitors, primary screen, strain PAO1, LB-PBS medium, absorbance 600 nm (AID 1176)
Conditions: P. aeruginosa PAO1 growth/biofilm, A600, 12 h; higher = more signal

SMILES | z-score
COCCOC(=O)N1C(=O)[C@@]2(c3cc(C#CCCO)ccc31)[C@H](C(=O)N1CCN(c3ncccn3)CC1)[C@H]1C(=O)O[C@H](c3ccccc3)[C@H](c3ccccc3)N1[C@@H]2c1ccc(OCCO)cc1 | 1.17 (inactive)
CC[C@@H](O[Si](C#C[Si](C(C)C)(C(C)C)C(C)C)(C(C)C)C(C)C)c1cn(Cc2cccc(Cl)c2)nn1 | 0.313 (inactive)
COCCOC(=O)N1C(=O)[C@@]2(c3cc(C#CCC(C(=O)OC)C(=O)OC)ccc31)[C@H](c1ccc(O)cc1)N1[C@H](c3ccccc3)[C@H](c3ccccc3)OC(=O)[C@H]1[C@@H]2C(=O)N1CCc2cc(OC)c(OC)cc2C1 | 0.008 (inactive)
Cc1ccc(S[C@]2(C(=O)NCCN3CCOCC3)CC(=O)N(C(C)C)[C@@H]2c2ccc(CO)cc2I)cc1 | 0.553 (inactive)
CC(C)c1ccc(NN2C(C(O)c3ccccc3)C=CC3C(=O)N(c4ccccc4)C(=O)C32)cc1 (configuration not stated) | 1.16 (inactive)
CC(C)C(=C=CC[C@H](O)c1cccc(OCCO)c1)C[C@H](O)c1ccccn1 | 0.625 (inactive)
COCCOC(=O)N1C(=O)[C@@]2(c3cc(C#CCNC(N)=O)ccc31)[C@H](c1ccc(O)cc1)N1[C@H](c3ccccc3)[C@H](c3ccccc3)OC(=O)[C@H]1[C@@H]2C(=O)N1CCc2cc(OC)c(OC)cc2C1 | 0.902 (inactive)
[N-]=[N+]=NCc1ccccc1[C@H]1OC(c2ccc(OCCCO)cc2)=N[C@@]1(Cc1ccccc1N=[N+]=[N-])C(=O)N1CCOCC1 | 0.438 (inactive)
C=C(CCCC)/C(=C/C[C@@H](OC(C)=O)c1cccc(OCCO)c1)c1cc(C(=O)OC)ccc1OC | 0.0599 (inactive)
C=CCNC(=O)[C@H]1[C@@H]2C(=O)O[C@@H](c3ccccc3)[C@@H](c3ccccc3)N2[C@@H](c2ccc(OCCO)cc2)[C@]12C(=O)N(C(=O)OCCOC)c1ccc(C#CCC(C(=O)OC)C(=O)OC)cc12 | 1.5 (inactive)
C=CCOC(=O)[C@@H]1[C@H]2C(=O)O[C@H](c3ccccc3)[C@H](c3ccccc3)N2[C@H](c2ccc(OCCOC(=O)[C@@H]3C[C@@H]4C(=O)N[C@@H](CC(C)C)C(=O)N4[C@@H]3c3ccc(O)cc3)cc2)[C@@]12C(=O)Nc1ccc(I)cc12 | 0.848 (inactive)
COC(=O)[C@@]1(Cc2ccc(F)cc2)[C@H]2c3cc(C(=O)N4CCCC4)n(C[C@H](O)CO)c3C[C@H]2CN1C(=O)c1ccccc1 | 0.812 (inactive)
COc1cc2c(cc1O)C(C)N(Cc1sc3ccccc3c1Cl)CC2 (configuration not stated) | 0.668 (inactive)
Cc1ccc(S(=O)(=O)N2[C@@H](c3ccccc3)C(C(=O)O)=CC[C@H]2c2ccc(F)cc2)cc1 | 0.244 (inactive)
C=C(C(=O)CC[C@@H](OC(=O)c1ccccc1-c1ccccc1C(=O)O)c1ccc(OCCO)cc1)C(C)C | 0.85 (inactive)
C=CC[C@H](OC(=O)Nc1ccc(SC)cc1)c1ccc(O)c(F)c1 | 1.1 (inactive)
O=C1c2ccccc2[C@@]2(Cc3ccccc3N(CC(F)(F)F)C2=O)[C@H](c2ccc(CO)cc2)N1Cc1ccccc1 | 0.118 (inactive)
C#CCN(C(=O)OC(C)(C)C)[C@H](CO)c1ccccc1 | -0.234 (inactive)
COC(=O)[C@@]1(Cc2ccc(F)cc2)[C@H]2c3cc(C(=O)N4CCCC4)n(CCc4c[nH]c5cc(F)ccc45)c3C[C@H]2CN1C(=O)c1ccccc1 | -0.815 (inactive)
CC[C@@H]1C=C(C(=O)O)[C@H](c2cccc(Cl)c2)N1S(=O)(=O)c1ccc(C)cc1 | -0.184 (inactive)
C=CCNC(=O)[C@@H]1[C@H]2C(=O)O[C@H](c3ccccc3)[C@H](c3ccccc3)N2[C@H](c2ccc(OCCO)cc2)[C@@]12C(=O)N(C(=O)OCCOC)c1ccccc12 | 2.69 (inactive)
COCCCNC(=O)[C@@]1(CCC(=O)OC(C)(C)C)N=C(c2ccc(OCCCO)cc2)O[C@H]1c1ccccc1 | -0.568 (inactive)
CC(C)C[C@@H]1NC(=O)[C@@H]2C[C@H](C(=O)NCCCCCCNC(=O)CS)[C@H](c3ccc(O)cc3)N2C1=O | 1.97 (inactive)
C=C(COC)/C(=C/C[C@@H](OC(=O)c1ccncc1)c1ccccc1OCCO)c1cnc2ccccc2c1 | -0.66 (inactive)
C=C(C(=O)CC[C@H](OC(=O)c1ccccc1-c1ccccc1C(=O)O)c1ccc(OCCO)cc1)C(C)C | 0.509 (inactive)
COC(=O)Cn1c(C(=O)N(C)C)cc2c1C[C@H]1CN(C(=O)c3ccccc3)[C@@](Cc3ccccc3)(C(=O)OC)[C@@H]21 | -0.747 (inactive)
COc1cc(Cc2cc3c(c(-c4ccccc4)n2)[Si](C(C)C)(C(C)C)OC3)cc(OC)c1OC | -0.133 (inactive)
[N-]=[N+]=NCc1ccccc1[C@H]1OC(c2ccc(OCCCO)cc2)=N[C@@]1(Cc1ccccc1N=[N+]=[N-])C(=O)O | 0.535 (inactive)
COC(=O)c1c2oc(c1C(=O)OC)C(=O)N[C@H](Cc1ccccc1)Cn1cc(nn1)C1(CCCCC1)NC(=O)N[C@H](CO)CC2 | 0.772 (inactive)
